Measured values taken from the supplement of paper PMC4466140.

What follows are binders tested against AgAbp1 (assay: SPOT peptide array binding signal intensity (averaged, normalized) (arbitrary units (background-subtracted, floor 0; scale differs between SH3 domains)); higher = stronger binding of the SH3 domain to the peptide).
How it was run: (§1)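 Cellulose membranes carried synthetic 15-mer peptides with cysteines swapped for serines. These were incubated overnight at 4°C with 10 μg/ml of GST-fused SH3 domains from four yeast species in TBS-based blocking buffer. Binding signal, detected with anti-GST antibody and quantified in Genespotter, is the normalized, background-subtracted spot intensity averaged over replicates, in arbitrary units specific to each domain.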

Binder | SPOT peptide array binding signal intensity
STKKPRPPVKSKPKH | 553

What follows are binders tested against AgBbc1 in the same assay as above.
How it was run: as §1

Binder | SPOT peptide array binding signal intensity
STKKPRPPVKSKPKH | 104

Each binder was assayed against AgBem1-D1 in the same assay as above.
How it was run: as §1

Binder | SPOT peptide array binding signal intensity
STKKPRPPVKSKPKH | 1

What follows are binders tested against AgBzz1-D1 in the same assay as above.
How it was run: as §1

Binder | SPOT peptide array binding signal intensity
STKKPRPPVKSKPKH | 72

The binders below were run against AgBzz1-D2 in the same assay as above.
How it was run: as §1

Binder | SPOT peptide array binding signal intensity
STKKPRPPVKSKPKH | 38

These binders were tested against AgCyk3 in the same assay as above.
How it was run: as §1

Binder | SPOT peptide array binding signal intensity
STKKPRPPVKSKPKH | ≤ 0

These binders were tested against AgFus1 in the same assay as above.
How it was run: as §1

Binder | SPOT peptide array binding signal intensity
STKKPRPPVKSKPKH | 9

The binders below were run against AgHof1 in the same assay as above.
How it was run: as §1

Binder | SPOT peptide array binding signal intensity
STKKPRPPVKSKPKH | 1.25

What follows are binders tested against AgHse1 in the same assay as above.
How it was run: as §1

Binder | SPOT peptide array binding signal intensity
STKKPRPPVKSKPKH | 71.5

What follows are binders tested against AgLsb1 in the same assay as above.
How it was run: as §1

Binder | SPOT peptide array binding signal intensity
STKKPRPPVKSKPKH | ≤ 0

These binders were tested against AgLsb4 in the same assay as above.
How it was run: as §1

Binder | SPOT peptide array binding signal intensity
STKKPRPPVKSKPKH | 4

Each binder was assayed against AgMyo5 in the same assay as above.
How it was run: as §1

Binder | SPOT peptide array binding signal intensity
STKKPRPPVKSKPKH | 3.25

What follows are binders tested against AgNbp2 in the same assay as above.
How it was run: as §1

Binder | SPOT peptide array binding signal intensity
STKKPRPPVKSKPKH | 9

These binders were tested against AgRvs167 in the same assay as above.
How it was run: as §1

Binder | SPOT peptide array binding signal intensity
STKKPRPPVKSKPKH | 1.83

What follows are binders tested against AgSho1 in the same assay as above.
How it was run: as §1

Binder | SPOT peptide array binding signal intensity
STKKPRPPVKSKPKH | 23

Each binder was assayed against AgSla1-D1-D2 in the same assay as above.
How it was run: as §1

Binder | SPOT peptide array binding signal intensity
STKKPRPPVKSKPKH | 7

Each binder was assayed against AgSla1-D3 in the same assay as above.
How it was run: as §1

Binder | SPOT peptide array binding signal intensity
STKKPRPPVKSKPKH | ≤ 0

What follows are binders tested against CaAbp1-D1 in the same assay as above.
How it was run: as §1

Binder | SPOT peptide array binding signal intensity
STKKPRPPVKSKPKH | 1410

These binders were tested against CaAbp1-D2 in the same assay as above.
How it was run: as §1

Binder | SPOT peptide array binding signal intensity
STKKPRPPVKSKPKH | 1100

What follows are binders tested against CaBbc1 in the same assay as above.
How it was run: as §1

Binder | SPOT peptide array binding signal intensity
STKKPRPPVKSKPKH | 292

Each binder was assayed against CaBem1-D1 in the same assay as above.
How it was run: as §1

Binder | SPOT peptide array binding signal intensity
STKKPRPPVKSKPKH | 4

What follows are binders tested against CaBzz1-D1 in the same assay as above.
How it was run: as §1

Binder | SPOT peptide array binding signal intensity
STKKPRPPVKSKPKH | 104

These binders were tested against CaBzz1-D2 in the same assay as above.
How it was run: as §1

Binder | SPOT peptide array binding signal intensity
STKKPRPPVKSKPKH | 104

These binders were tested against CaCyk3 in the same assay as above.
How it was run: as §1

Binder | SPOT peptide array binding signal intensity
STKKPRPPVKSKPKH | 2

Each binder was assayed against CaFus1 in the same assay as above.
How it was run: as §1

Binder | SPOT peptide array binding signal intensity
STKKPRPPVKSKPKH | 29

Each binder was assayed against CaHof1 in the same assay as above.
How it was run: as §1

Binder | SPOT peptide array binding signal intensity
STKKPRPPVKSKPKH | 1.25

These binders were tested against CaHse1 in the same assay as above.
How it was run: as §1

Binder | SPOT peptide array binding signal intensity
STKKPRPPVKSKPKH | ≤ 0

Each binder was assayed against CaLsb1 in the same assay as above.
How it was run: as §1

Binder | SPOT peptide array binding signal intensity
STKKPRPPVKSKPKH | 0.5

The binders below were run against CaLsb4 in the same assay as above.
How it was run: as §1

Binder | SPOT peptide array binding signal intensity
STKKPRPPVKSKPKH | ≤ 0

What follows are binders tested against CaMyo5 in the same assay as above.
How it was run: as §1

Binder | SPOT peptide array binding signal intensity
STKKPRPPVKSKPKH | 2.5

These binders were tested against CaNbp2 in the same assay as above.
How it was run: as §1

Binder | SPOT peptide array binding signal intensity
STKKPRPPVKSKPKH | 21

What follows are binders tested against CaRvs167 in the same assay as above.
How it was run: as §1

Binder | SPOT peptide array binding signal intensity
STKKPRPPVKSKPKH | 0.333

What follows are binders tested against CaRvs167-3 in the same assay as above.
How it was run: as §1

Binder | SPOT peptide array binding signal intensity
STKKPRPPVKSKPKH | 6.25

These binders were tested against CaSho1 in the same assay as above.
How it was run: as §1

Binder | SPOT peptide array binding signal intensity
STKKPRPPVKSKPKH | 19.5

What follows are binders tested against CaSla1-D1-D2 in the same assay as above.
How it was run: as §1

Binder | SPOT peptide array binding signal intensity
STKKPRPPVKSKPKH | 318

These binders were tested against CaSla1-D3 in the same assay as above.
How it was run: as §1

Binder | SPOT peptide array binding signal intensity
STKKPRPPVKSKPKH | ≤ 0

The binders below were run against ScAbp1 in the same assay as above.
How it was run: as §1

Binder | SPOT peptide array binding signal intensity
STKKPRPPVKSKPKH | 2130
